Compound activity deposited in PubChem by several laboratories.
The entries come from a sample that favours hits as a whole.
hDAT+cocaine = modulates human dopamine transporter uptake under cocaine; AID 449768; LLC-PK1 hDAT cells, [14C]-dopamine uptake with cocaine IC80; actives deviate in either direction; actives 1.3% (n = 110,000); B-score at 10 µM;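 active = Z score or B-score, a plate-position-corrected score, falls beyond the plate's 99.7% confidence bounds, in either direction; inactive = both scores lie inside the 99.7% bounds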;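 note: scored against the spread of the other compound wells on the same plate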
D1 allo mod = allosterically modulates the human D1 dopamine receptor; P21728; HEK293 D1, CRE-luciferase, dopamine EC30 potentiation; actives deviate in either direction; B-score at 10 µM; actives 5.9% (n = 58,000); AID 641;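 active = luminescence count or its row- and column-corrected plate score outside the 99.7% band of the plate's sample wells, on either side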
ROCK2 inh = inhibitors of human Rho kinase 2; O75116; purified ROCK2, Kinase-Glo ATP depletion luminescence; inhibition, % at 6 µM; actives 0.35% (n = 60,000); AID 604;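 active = inhibition above the screen-wide mean inhibition plus 3 SD, cut at about 18% in these data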;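 note: plate controls were DMSO wells for no effect and Y-27632 control wells after no-enzyme background subtraction for full effect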
PKA inh = blocks human protein kinase A activity | inhibition, % at 6 µM | AID 524 | P17612 | PKA Kemptide phosphorylation, Kinase-Glo ATP luminescence | actives 0.1% (n = 65,000);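 active = inhibition above the screen-wide mean inhibition plus 3 SD, cut at about 21% in these data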
D1 mod confirm = confirmation of human D1 dopamine receptor allosteric modulators; actives 88% (n = 2,200); HEK293 D1 CRE-luciferase, dopamine EC30 potentiation; active compounds read high; shares compounds with D1 allo mod; luminescence at 10 µM;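 active = luminescence in either of two replicates above the same-plate mean plus 3 SD of the low-dose dopamine control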
D1 no dopamine = D1 (human) signaling in absence of dopamine; actives 0.8% (n = 1,900); luminescence at 10 µM; AID 646; shares compounds with D1 allo mod; HEK293 D1 CRE-luciferase, luminescence, no dopamine; active compounds read high; in the data active = luminescence above about 3900
Isoprot counter = isoproterenol response counter-screen activity for D1 modulators; actives 63% (n = 2,200); calls only at 10 µM; shares compounds with D1 allo mod; HEK293 D1 CRE-luciferase, isoproterenol EC30 counter-screen;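 active = luminescence in either replicate above plate mean of wells with a partly effective reference agonist dose plus 3 SD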;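 note: isoproterenol raises cAMP through native beta-adrenoceptor Gs so signal bypasses D1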
* = called active by the depositor; i = inactive; / = no result given; + = active, no number.

SMILES | hDAT+cocaine | D1 allo mod | ROCK2 inh | PKA inh | D1 mod confirm | D1 no dopamine | Isoprot counter
CCOC(=O)c1c(C)c(C(=O)Nc2cc(OC)ccc2OC)c(C)n1CC | 0.35 | 3.1* | 2 | 4 | 7504* | 1448 | +
C=CCN1C(=O)c2oc3ccccc3c(=O)c2C1c1ccc(O)c(OC)c1 (stereo not given) | / | 8.1* | -2 | -10 | 10008* | / | i
O=C(Nc1nnc(Cc2ccccc2)s1)c1ccco1 | 0.43 | / | / | / | / | / | /
N#Cc1c(Cl)nc(SCc2ccccc2)nc1-c1ccccc1 | -2.3 | / | / | / | / | / | /
CSc1nc(-c2ccco2)nn1S(=O)(=O)c1ccc(C)cc1 | -0.54 | 6.5* | 3 | 2 | 11872* | / | +
CCn1c(-c2ccc(C)cc2)n[nH]c1=S | -0.15 | / | / | / | / | / | /
COCCNC(=O)COc1ncnc2ccc(Br)cc12 | -0.91 | / | / | / | / | / | /
COc1ccccc1NC(=O)CC1Nc2ccccc2NC1=O (stereo not given) | 0.18 | 3.7* | -2 | 0 | 6444* | 1504 | i
CCOC(=O)c1cc(-c2ccc(N)cc2)sc1N | 0.19 | 10* | 5 | 6 | 21552* | 1580 | +
CCCCn1nc2cc(C(=O)NCC3CC3)ccc2c1OCC | -0.079 | / | / | / | / | / | /
COC(=O)c1ccc[n+](CCc2c[nH]c3ccccc23)c1 | 0.38 | / | / | / | / | / | /
CCCCCn1c(SCCc2ccccc2)nc2c1c(=O)[nH]c(=O)n2C | 0.14 | 5.5* | -10 | -14 | 12580* | 1568 | +
CNC(=O)c1ccsc1NC(=O)c1ccc(Cl)s1 | -0.16 | 4.9* | 2 | 4 | 16692* | 1816 | +
Cc1nnc2c(NC(C)C)nc3ccccc3n12 | -0.31 | 16* | 0 | -2 | 12020* | 1592 | +
N#CCn1c(C2CCCCC2)nc2ccccc2c1=O | 0.13 | 8.4* | / | 11 | 16652* | 1540 | +
S=C(NCc1ccco1)N1CCN(Cc2ccc(Cl)cc2Cl)CC1 | 1.9 | / | / | / | / | / | /
CCOC(=O)C1=C(C)OC(N)=C(C#N)C1C1CCCCC1 (stereo not given) | -0.37 | -0.37 | 5 | 6 | / | / | /
CNC(=O)c1nc(C)n(-c2cc(Cl)ccc2Cl)n1 | -1.3 | / | / | / | / | / | /
O=C(CSc1nc(-c2ccccc2)c(-c2ccccc2)[nH]1)NCCN1C(=O)CSC1=O | 0.22 | / | / | / | / | / | /
COc1ccc(C(=O)NCCNC(=O)c2cc(OCC(F)(F)F)ccc2OCC(F)(F)F)cc1 | -0.63 | / | / | / | / | / | /
N#Cc1cc2c(nc1SCC(=O)N1CCCCC1)CCCCC2 | 0.35 | 3.8* | 5 | 5 | 10608* | / | +
COc1ccc(S(=O)(=O)N2CCc3ccccc3C2)cc1OC | -0.51 | / | / | / | / | / | /
Cc1cccc(-n2c(=O)[nH]c3c(C(N)=O)nc(C(C)C)nc32)c1 | 0.48 | 5.5* | -3 | -12 | 10016* | 1376 | i
Fc1cccc(Cl)c1CSc1nnnn1-c1ccc2c(c1)OCO2 | 0.39 | 5.8* | 0 | 7 | 11540* | / | +
CCn1c(=NC(=O)c2ccc(N3C(=O)CCC3=O)cc2)sc2c(OC)ccc(OC)c21 | -2 | 9.9* | -1 | -1 | 22036* | 1820 | +
SMILES | hDAT+cocaine | D1 allo mod | ROCK2 inh | PKA inh | D1 mod confirm | D1 no dopamine | Isoprot counter
CCO[C@H]1OC(C(=O)NCc2nc3ccccc3[nH]2)=C[C@@H](c2ccc(Br)cc2)[C@@H]1CCCO | 0.18 | / | / | / | / | / | /
CC1=C[C@H]2OC(=O)[C@@H](C)[C@H]2C[C@@H]2[C@H]1C[C@@H](O)[C@@]2(C)O | -0.24 | / | / | / | / | / | /
COc1ccc(CCNC(=O)c2cc(-c3ccccc3O)n[nH]2)cc1OC | -9.6* | 4.4* | 9 | 4 | 8340* | 1572 | +
O=C(CSc1nnc(CNc2ccc(F)cc2)n1-c1ccccc1)N1CCOCC1 | -0.5 | / | / | / | / | / | /
COC(=O)[C@@H]1CCCN1C(=O)[C@@H](NC(=O)OC(C)(C)C)C(C)C | -0.24 | / | / | / | / | / | /
CC(C)C[C@@H](CSc1ccc(Br)cc1)N1CCN(CC(C)C)CCC1=O | 0.021 | / | / | / | / | / | /
